SMN2 splice up: enhancers of SMN2 splice variant expression | 2.8% of 210,000 active | Potency, µM (titrated, usually from 46.1 µM), for the others: top-dose activity change, positive = activation, most hits filed as activators | AID 1458 | HEK293 SMN2-luciferase splicing reporter, luminescence, 30-36 h; further: % of control where 0% means no effect; nearly all actives have a fitted effect of over 55% in size
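qHTS luciferase splicing reporter: luminescence rises when SMN2 exon 7 is included in transfected HEK293 cells. Compound exposure lasted 30-36 h at 37C, with 4.5 mM final sodium butyrate as control, followed by a ONE-Glo read.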
Luc counter: counter-screen: inhibitors of Kinase-Glo firefly luciferase; 0.28% of 200,000 active; Kinase-Glo luciferase, ATP luminescence, 8 min; Potency, µM (series often up to 38.3 µM), inactives show at the top dose activity change, negative = inhibition, actives largely listed as inhibitors; Q27757; further: on the % scale 0 is the no-effect control and ±100 the full control effect; nearly all actives have a fitted effect of over 60% in size
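Compounds were added to a substrate mix at pH 7.2 (50 mM imidazole, 10 uM ATP, within the enzyme's linear range), followed by Kinase-Glo detection reagent; luminescence was measured after 8 minutes at ambient temperature.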
FLuc counter: inhibits or activates purified firefly luciferase, miR-21 counter-screen. P08659. purified FLuc, Km substrates, luminescence inhibition. Potency, µM (series often up to 57.5 µM), for inactives: at the highest dose activity change, negative = inhibition, usual class: inhibitors. 6.9% of 360,000 active. AID 588342;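 further: plate controls were vehicle for no effect and reference inhibitor for full effect; nearly all actives have a fitted effect of over 55% in size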
Target sequence (P08659 whole entry, looked up): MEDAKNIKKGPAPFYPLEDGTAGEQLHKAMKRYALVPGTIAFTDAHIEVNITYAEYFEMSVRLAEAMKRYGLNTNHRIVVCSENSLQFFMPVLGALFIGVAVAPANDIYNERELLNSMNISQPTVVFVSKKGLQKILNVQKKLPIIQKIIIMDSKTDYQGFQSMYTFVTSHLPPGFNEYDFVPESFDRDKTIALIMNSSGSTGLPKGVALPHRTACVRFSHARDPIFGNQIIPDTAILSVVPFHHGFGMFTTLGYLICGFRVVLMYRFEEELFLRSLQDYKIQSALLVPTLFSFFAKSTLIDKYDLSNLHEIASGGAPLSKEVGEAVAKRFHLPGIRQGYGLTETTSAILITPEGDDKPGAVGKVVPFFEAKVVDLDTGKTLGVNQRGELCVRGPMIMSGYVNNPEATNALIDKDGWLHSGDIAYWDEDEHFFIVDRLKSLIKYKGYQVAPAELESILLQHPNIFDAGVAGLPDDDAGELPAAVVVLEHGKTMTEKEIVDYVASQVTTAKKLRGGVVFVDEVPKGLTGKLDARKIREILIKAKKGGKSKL
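Purified P. pyralis luciferase (10nM final) with 10uM D-luciferin and 10uM ATP (Km levels) in 50mM Tris acetate pH 7.5, 10mM Mg acetate, 0.01% Tween-20, 0.05% BSA; qHTS 6-point titration, ~60 µM downward; luminescence read.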
Rab9 prom act: Rab9 promoter activation; Huh7 Rab9 promoter-luciferase reporter, luminescence, 24 h; Potency, µM (doses to about 9.22 µM), for the others: top-dose activation, negative = inhibition, hits mostly activators; 2.8% of 320,000 active; AID 485297; further: % of control where 0% means no effect; nearly all actives have a fitted effect of over 60% in size
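Using Huh7 cells stably transfected with Rab9 promoter–luciferase, compounds were incubated 24 h at 37 °C, 5% CO2; luciferase luminescence was read 10 min after reagent addition.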
NPC1 prom act: activates the NPC1 promoter; Huh7 NPC1 promoter luciferase reporter, 24 h; Potency, µM (highest dose often 9.22 µM), for inactives: top-dose activation, actives largely listed as activators; 2.4% of 320,000 active; AID 485313; further: % of control where 0% means no effect; nearly all actives have a fitted effect of over 60% in size
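Huh7 cells stably carrying NPC1 promoter–luciferase, plated in Opti-MEM with 10% FBS for 2 h, were exposed to compound in DMSO for 24 h at 37 °C; luciferase reagent was added for 10 min and luminescence read.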
ELG1 genotoxic: induces genotoxicity in HEK293T cells with luciferase-tagged ELG1 | HEK293T ELG1-luciferase reporter, luminescence, 16 h | Potency, µM (doses to about 46 µM), without a hit: at the top dose activity change, positive = activation, hits mostly activators | 1.3% of 330,000 active | AID 504466; further: % of control where 0% means no effect; nearly all actives have a fitted effect of over 60% in size
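Reporter readout depends on ELG1 protein level, which increases with genetic stress. After 16 hr compound exposure at 37 °C, luciferase activity was quantified using ONE-Glo.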
The depositor's hits bear a star; ? = inconclusive; . = no result given; [ ] = dose if it differs, or a comment. This is a sample that favours compounds with a hit; in the whole collection about 7.4% have one here. The call rests on the fitted dose curve; in most records, active means well fitted curve in the direction sought with a large enough effect; inconclusive means small, poorly fitted or top-dose-only effect, or another doubt; inactive means no such curve, though single readings can be large; an effect the other way counts as inactive or inconclusive. Potency means the concentration at half of the fitted maximal effect.

SMILES | SMN2 splice up | Luc counter | FLuc counter | Rab9 prom act | NPC1 prom act | ELG1 genotoxic
COC(=O)c1sc2nc3c(cc2c1N)CCCC3 | 10µM* | -25% | 3µM* | 0.5µM* | 1.4µM* | ?
Clc1ccc(OCc2cn3ccccc3n2)c2ncccc12 | . | -4% | 12µM* | 2.8µM* | 3.5µM* | ?
c1ccc(Sc2cnc3ccccc3n2)cc1 | 11% | -7% | 21µM* | . | . | .
COc1cc(/C=C2/C(=N)N3C(=NC2=O)SN=C3S(C)(=O)=O)ccc1OC(=O)c1ccco1 | . | . | 11µM* | 5% | 1% | 0%[9.26 µM]
CC(C)(C)Nc1nc(-c2ccc3c(c2)CCN3C(=O)C2CC2)cs1 | . | . | 3µM* | ? | 1.8µM* | ?
COc1cc(NC(=O)/C=C/c2ccccc2)c(C(=O)O)cc1OC | . | . | 6µM* | 7% | 4% | 15%
Cc1ccc(NC(=O)c2sc3ccccc3c2Cl)cc1 | 8.9µM* | . | 1.2µM* | . | . | .
COC(=O)N/N=C(\C)c1ccc(Br)cc1 | -34% | 14% | ? | 25% | 3% | 10%
Cc1ccc(-n2nc3ccc(NC(=O)C(C)C)cc3n2)cc1 | 2.2µM* | 3% | 0.95µM* | 0.35µM* | 0.35µM* | 1.2µM*
COc1ccc(-c2c(C)nc3c(-c4ccccn4)cnn3c2N)cc1 | . | . | 0.54µM* | 0.32µM* | 0.32µM* | 1.2µM*
CC1(O)/C=C\C=C(\CO)C2CC(C)(C)C2(O)CC1 (configuration not stated) | -2% | -2% | . | . | . | .
Fc1ccc(CSc2ccc(-c3ccco3)nn2)cc1 | 22µM* | -3% | 4.8µM* | 3.2µM* | 3.2µM* | ?
CC1=C(C(=O)Nc2ccccc2Br)C2(CCC(C)CC2)OC1=O (configuration not stated) | -9% | . | -7% | . | . | .
CN1CCN(C(=S)Nc2ccc(Cl)cc2Cl)CC1 | -38% | -2% | -15% | 14% | 6% | 0%
Clc1cccc(-c2cc3nc4c(c(N5CCN(c6cnccn6)CC5)n3n2)CCCC4)c1 | -60% | -1% | 12µM* | 9% | -1% | -1%
Cc1cc(C(=O)Nc2ccc(N3CCOCC3)c(Cl)c2)c(C)o1 | . | . | 6.7µM* | 2.8µM* | ? | ?
CCOc1ccccc1NC(=O)C1CCN(S(=O)(=O)c2cc(Br)cc3c2N(C(C)=O)CC3)CC1 | -5% | . | -17% | . | . | .
Cc1ccc(NC(=O)C2CCN(C(=O)c3cccs3)CC2)cc1 | . | . | -1% | -2% | -2% | 1%
Cc1ccc(-c2cc(-c3n[nH]c(=S)n3C)c3ccccc3n2)cc1 | 19% | -5% | 11µM* | -8% | -1% | 4%
O=C(Nc1ccc2c(c1)OCO2)Nc1ccc2c(c1)OCO2 | 7.9µM* | -4% | ? | 1.8µM* | 1.4µM* | ?
COc1ccc(NC(=O)c2cc(Br)ccc2Cl)c([N+](=O)[O-])c1 | -10% | 2% | 4% | -3% | -3% | 5%
O=C(Nc1ccc2c(c1)OCCO2)c1ccc2nccnc2c1 | ? | ? | 3µM* | 0.79µM* | 1µM* | ?
Cc1ccc(/C=N\NC(=O)c2csnn2)cc1 | -3% | ? | 3.8µM* | 2.5µM* | 3.5µM* | ?
COC(=O)c1c(-n2c(C)cc(C=O)c2C)sc2c1CCCC2 | -21% | -9% | 12µM* | 2% | -4% | 1%
CN(C(=O)c1ccccc1)c1nc2ccccc2s1 | 4.5µM* | -6% | 0.85µM* | 0.56µM* | 0.28µM* | ?
SMILES | SMN2 splice up | Luc counter | FLuc counter | Rab9 prom act | NPC1 prom act | ELG1 genotoxic
CN1CCN(C(=O)c2ccccc2NC(=O)c2sc3ccccc3c2Cl)CC1 | . | . | ? | 13% | 1% | 2%
Cc1nc(C)c(-c2nnc(-c3ccccc3Cl)o2)cc1C(=O)NN | . | . | 0% | -4% | -3% | 0%
CCC1CN(C(=O)N2CCC(C(=O)NCCC3=CCCCC3)CC2)c2cc(C)ccc2O1 (configuration not stated) | . | . | 6% | . | . | .
COc1ccc(-c2nc(C#N)c(NCCc3ccccc3)o2)cc1 | ? | 0% | ? | ? | 18% | 11%
C=CCn1c(SCC(=O)NC2CCS(=O)(=O)C2)nnc1-c1cc2c(s1)CCC(CC)C2 (configuration not stated) | 29% | 3% | 11µM* | 25% | 20% | 10%
O=C(Nc1ccc(Cl)cc1F)c1cccc2ccccc12 | . | . | ? | ? | 20% | 18%
O=C(CSc1ccccn1)c1ccc(F)cc1 | 23% | -17% | 19µM* | ? | ? | ?
CN(C)c1nc(-c2ccc([N+](=O)[O-])cc2)cs1 | -12% | -5% | 12µM* | ? | 28% | 12µM*
Cc1cccc(C)c1NC(=O)Cn1c(=O)n(CCC(=O)NCc2ccc3c(c2)OCO3)c(=O)c2sccc21 | 12% | . | -2% | . | . | .
COC(=O)c1ccc(/C=C/c2ccc3cccc(OC)c3n2)cc1 | -4% | 1% | 5.4µM* | 3% | 0% | -5%
CC(C)NC(=O)c1cc(-c2ccc3c(c2)OCO3)on1 | . | . | 3.8µM* | 0.63µM* | 0.56µM* | ?
O=C(N/N=C\c1ccc(F)cc1)c1ccc(F)cc1 | ? | -5% | 19µM* | ? | ? | ?
CCc1ccc(NC(=O)c2nnn(Cc3cccc(C(F)(F)F)c3)c2N)cc1 | ? | . | 0% | . | . | .
CC(=O)Nc1c(C(=O)Nc2cccc(C)c2)nnn1-c1ccc(C)cc1 | 9% | . | 17µM* | . | . | .
O=C1/C(=C\c2cccs2)Sc2ccc3ccccc3c21 | 15%[1.84 µM] | -17% | 0.6µM* | 20% | -3% | 3.7µM*
COCCNc1ncnc2c1cnn2-c1cc(Cl)ccc1C | . | . | -2% | . | . | .
Brc1ccc(C=Nc2ccc(Nc3ccccc3)cc2)s1 | 17% | 1% | 24µM* | -4% | -11% | 7%
O=C(Nc1ccccc1)C1C2CCCCC21 (configuration not stated) | . | . | ? | 16% | 7% | 8%
COc1cc(/C=N/N2CCOCC2)ccc1OCc1ccccc1 | ? | -2% | -17% | 7% | 0% | 14%
CCCN(CCC)S(=O)(=O)c1cccc(C(=O)Nc2ccc3c(c2)OCO3)c1 | -9% | 4% | -11% | -4% | -1% | -11%
O=C1CCCc2nc(N3CCCCC3)sc21 | ? | -2% | ? | 28% | 18% | 21µM*
COc1ccc(C)cc1NC(=O)c1cc(S(=O)(=O)NC2CCCCCC2)ccc1F | . | . | -4% | . | . | .

Assay outcomes from PubChem BioAssay.
